Source: PubChem BioAssay AID1159580 (chemical genetic matrix, 2015)
Screen size: about 5,500 compounds; about 2,000 (36%) were called active. Roughly 18% stayed inconclusive and do not appear here. Rule as the data show it: active = normalized growth mostly below about 0.91 (no sharp cut-off); inconclusive = no clear call, values can overlap the other calls; inactive = mostly above about 0.92. The list shows a part of the results.

Experiment: chemical genetic growth profiling, strain panel (AID 1159580);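 also: tested at 20 µM; growth read once vehicle control cultures reached saturation at 30 °C; 1 = growth at the plate median or of vehicle wells; lower values mean less growth of the strain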
Conditions: S. cerevisiae deletion strains, growth OD

Measured: normalized growth

CCOC(=O)C1C(=O)C=C(c2cccs2)CC1c1ccc(OC)c(OC)c1Cl (stereo unspecified)
active: locus YLR262C, strain YPT6, hits give low values 0.796
inactive: locus YAL013W, strain DEP1, hits give low values 0.988 | locus YBR229C, strain ROT2, hits give low values 0.991 | locus YDL101C, strain DUN1, hits give low values 0.995 | locus YDL134C, strain PPH21, hits give low values 0.989 | locus YDR150W, strain NUM1, hits give low values 0.968 | locus YEL061C, strain CIN8, hits give low values 1.01 | locus YGR078C, strain PAC10, hits give low values 0.979 | locus YHR030C, strain SLT2, hits give low values 0.874 | locus YHR087W, strain rtc3, hits give low values 0.998 | locus YJR043C, strain POL32, hits give low values 0.983 | locus YJR075W, strain HOC1, hits give low values 0.974 | locus YLR039C, strain RIC1, hits give low values 0.863 | locus YLR058C, strain SHM2 (second series), hits give low values 0.992 | locus YLR085C, strain ARP6, hits give low values 1 | locus YML094W, strain GIM5, hits give low values 1.03 | locus YMR219W, strain ESC1, hits give low values 0.993 | locus YMR263W, strain SAP30, hits give low values 1.01 | locus YNL153C, strain GIM3, hits give low values 0.988 | locus YNL298W, strain CLA4 (second series), hits give low values 0.976 | locus YNL322C, strain KRE1, hits give low values 0.993 | locus YNR030W, strain Alg12, hits give low values 0.968 | locus YOL006C, strain TOP1, hits give low values 0.895 | locus YPL055C, strain LGE1, hits give low values 1.04 | locus YPL241C, strain CIN2, hits give low values 1.01 | locus YPR135W, strain CTF4, hits give low values 0.843
